Only some compounds are listed: those with a hit (about 3.7% of all), similar ones and a draw of the others.
tim10-1 inh: growth inhibitors of tim10-1 mutant yeast, primary screen, luminescence, uHTS | S. cerevisiae tim10-1 ts strain growth, BacTiter-Glo, 24 h | inhibition, % at 20 µM | actives 2.2% (n = 330,000);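 active = inhibition of at least 40%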;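 also: mutant grown at 25 °C; 0% = DMSO wells with yeast and 100% = wells holding no yeast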
Rce1 inhib: yeast Rce1p protease inhibitors, primary screen, biochemical, fluorescence, cell-free homogeneous | yeast membranes, quenched prenylated peptide cleavage fluorescence | calls only | actives 0.27% (n = 290,000) | AID 2563, 2010;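 active = fall in fluorescence gain of 50% or more versus controls, with final raw signal at or below 3038400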;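 also: plate controls were neutral control wells for no effect and wells lacking membranes for full effect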
Target sequence (Q03530 whole entry, looked up): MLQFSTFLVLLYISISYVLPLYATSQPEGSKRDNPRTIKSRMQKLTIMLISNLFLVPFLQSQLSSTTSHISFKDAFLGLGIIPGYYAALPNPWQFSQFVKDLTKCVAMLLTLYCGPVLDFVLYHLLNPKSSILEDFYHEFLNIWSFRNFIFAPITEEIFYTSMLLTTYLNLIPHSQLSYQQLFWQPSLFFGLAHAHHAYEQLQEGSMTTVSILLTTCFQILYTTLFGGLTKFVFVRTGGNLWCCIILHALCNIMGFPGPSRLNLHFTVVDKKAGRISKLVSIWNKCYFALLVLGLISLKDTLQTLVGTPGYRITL
PfHsp90 set2: growth inhibition of PfHsp90-expressing yeast, primary screen, antimalarial PfHsp90 inhibitor project, S. cerevisiae, BacTiter-Glo luminescence, single point, set 2 | BacTiter-Glo ATP, 48 h; yeast lacking PDR1 and PDR3 efflux regulators | inhibition, % at 9.4 µM | actives 0.32% (n = 310,000);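 active = every replicate shows inhibition above about 80%, whatever the replicate mean, limit read from the data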;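 also: 0% = DMSO neutral controls and 100% = 20 µM radicicol positive controls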
TIM10 inh: growth inhibitors of isogenic TIM10 control yeast, primary screen, counter-screen for tim10-1 yeast inhibitor project, luminescence, uHTS; S. cerevisiae TIM10 strain growth, BacTiter-Glo luminescence, 24 h; inhibition, % at 10 µM; actives 1.4% (n = 330,000); AID 463195, 2010;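 active = inhibition of 40% or more at the single tested concentration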;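 also: wild-type TIM10 isogenic control strain grown at permissive 25 °C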
tim23-1 inh: growth inhibitors of tim23-1 mutant yeast, primary screen, luminescence, uHTS | S. cerevisiae tim23-1 growth, BacTiter-Glo luminescence, 24 h | inhibition, % at 20 µM | actives 1.3% (n = 330,000);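 active = growth inhibition of the mutant yeast at or above 50%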;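 also: temperature-sensitive mutant grown at 25 °C; plate controls were DMSO-treated mutant yeast for no effect and medium wells lacking yeast for full effect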
tim10-1 conf: growth inhibitors of tim10-1 mutant yeast, confirmation, single concentration, luminescence, S. cerevisiae. shares compounds with tim10-1 inh. S. cerevisiae tim10-1 ts strain growth, BacTiter-Glo, 24 h. inhibition, % at 20 µM. actives 56% (n = 7,400);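 active = inhibition of yeast growth at or above a set limit in either of two repeat tests at 20 µM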;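 also: tim10-1 mutant grown at permissive 25 °C to find synthetic lethal compounds; 0% = DMSO yeast wells and 100% = medium wells without yeast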
Starred values were filed as active, the others as inactive; i = inactive; x = not tested or not shown; + = active, no number.

SMILES	tim10-1 inh	Rce1 inhib	PfHsp90 set2	TIM10 inh	tim23-1 inh	tim10-1 conf
CC(CCc1ccccn1)(CCc1ccccn1)C(=O)c1ccccc1	x	x	-4.6	x	x	x
COC1=CC(=O)C(O)=C(CCCCCCC/C=C/CCCCCCCC2=C(O)C(=O)C=C(OC)C2=O)C1=O	43.0*	i	14.7	-2.4	43.4	37.8*
O=C(O/N=C(\c1ccccc1)c1ccccn1)c1ccc(Cl)c(Cl)c1	34.4	i	10.8	13.4	5.0	x
Nc1cc(OC(=O)c2c(F)cccc2Cl)nn1S(=O)(=O)c1ccccc1	24.1	i	9.1	35.4	38.5	x
Cc1sc(NC(=O)c2ccco2)c(C(c2ccc(F)cc2)N2CCN(C)CC2)c1C (configuration not stated)	56.3*	i	x	35.4	17.7	30.4
Fc1ccccc1/C=C1\CCCC2=C1NC(=S)NC2c1ccccc1F (configuration not stated)	41.2*	i	3.7	36.7	39.3	15.3
CCOc1cc(C2C(C#N)=C(N)OC(C)=C2C(C)=O)cc(Br)c1O (configuration not stated)	10.1	i	x	-12.0	15.3	x
CCCCc1ccc(NC(=S)N2CCN(C(=O)c3ccco3)CC2)cc1	42.7*	i	15.9	25.1	36.2	24.2
COc1cc2c(c3oc(-c4ccccc4)cc(=O)c13)C=CC(C)(C)O2	47.0*	i	-5.8	17.3	46.6	-0.8
Cc1cccc(OCCNc2cc(N3CCN(C)CC3)ccc2[N+](=O)[O-])c1	28.9	i	35.3	20.1	23.9	x
O=C(Nn1c(COc2ccccc2)nc2ccccc2c1=O)C(Cl)(Cl)Cl	40.0*	i	-2.1	28.1	31.4	32.5*
COc1ccc(OCCCC(=O)N(C)CC(=O)Nc2ccccc2Cl)cc1	9.3	i	-6.9	3.6	0.2	x
NC(=S)Cc1nc(-c2ccccc2)cs1	51.0*	i	-3.5	38.6	42.4	44.0*
COc1ccc(/C=C/C(=O)c2ccccc2)cc1Cn1nnc2ccccc21	59.4*	i	-40.4	39.1	46.5	44.7*
CC(=O)c1cc(NC(=O)c2ccc(Cl)cc2)c(=O)oc1/C=C/N(C)C	45.8*	i	22.0	27.9	14.3	27.6
CC(C)(C)c1ccc(/C=C/C(=O)c2ccc(NC3=NCCCS3)cc2)cc1	43.0*	i	12.8	26.1	35.0	35.4*
CN(C)C(=C(C#N)C#N)N1CCN(c2ccc(Cl)c(Cl)c2)CC1	41.9*	i	-13.4	7.8	26.6	10.4
COC(=O)n1c(=O)oc2ccc(S(=O)(=O)N3CCCCC3)cc21	-3.1	i	-5.9	9.7	1.6	x
Cc1ccc(C(=O)NC(=S)N(C)C2CCCCC2)cc1Br	25.4	i	x	19.0	8.5	x
COc1ccc(N(CC(=O)NCCC(C)C)C(=O)c2snc(C(=O)NC3CCCCC3)c2N)c(OC)c1	3.3	i	-10.0	-8.1	22.1	x
Cc1c(OCC(=O)NCCCN2CCOCC2)ccc2c3c(c(=O)oc12)CCC3	48.5*	i	26.6	24.8	22.2	29.8
COc1c(C)cc(Br)cc1C(=O)Nc1cccc(NC(=O)c2ccco2)c1	42.3*	i	-0.6	35.7	42.3	35.8*
CCOc1ccc(-c2[nH]ncc2Oc2cccc(OC)c2)c(O)c1	38.1	i	1.5	-5.7	16.3	x
COc1cccc(CNC(=S)Nc2cc(OC)ccc2OC)c1	45.0*	i	-4.8	11.3	13.6	25.4
Cc1[nH][nH]c(=O)c1C(c1c(C)[nH][nH]c1=O)c1cn(Cc2cccc3ccccc23)c2ccccc12	48.2*	x	-26.3	10.5	49.4	33.3*
SMILES	tim10-1 inh	Rce1 inhib	PfHsp90 set2	TIM10 inh	tim23-1 inh	tim10-1 conf
COc1cccc(C(=O)O/N=C(\N)c2ccccn2)c1OC	38.5	i	1.7	-5.4	4.3	x
CC(=O)N1c2ccccc2C2(O)N=C(C)SC12 (configuration not stated)	5.8	i	-9.4	8.4	-1.5	x
Cc1c(C(=O)N2CCN(c3ccc(C(F)(F)F)cn3)CC2)oc2ccccc12	40.7*	i	-16.3	26.3	32.8	37.0*
NC(=O)C1=NOC(CNc2ncc(C(F)(F)F)cc2Cl)C1 (configuration not stated)	4.9	i	-6.2	-10.3	2.5	x
Fc1ccccc1CNc1ccc(Cl)c(Cl)c1	61.3*	i	-10.8	13.5	30.2	68.9*
COc1cc(/C=N/n2c(C3CCCCC3)n[nH]c2=S)ccc1O	26.9	i	-8.6	19.5	8.2	x
O=C(c1cc2ccccc2cc1O)N1CCN(c2cccc(Cl)c2)CC1	47.0*	i	x	37.4	47.5	30.1*
COc1ccccc1C(CCNCc1ccccc1)c1ccc(OC(C)C)cc1 (configuration not stated)	40.8*	i	0.0	20.7	32.2	30.6*
O=C(Nc1ccon1)c1cc2c(s1)CCCCCC2	52.4*	i	-20.1	33.5	43.1	39.5*
COc1cccc(/C=N/n2c(C3CCCCC3)n[nH]c2=S)c1OC	34.4	i	-20.7	23.9	16.7	x
CC(=O)Nc1ccc(C2=NN(c3ccccc3)C(c3ccccc3)C2)cc1 (configuration not stated)	30.4	i	-6.2	20.0	29.6	x
Cc1ccc[n+](CC(=O)Nc2cc(C(F)(F)F)ccc2Cl)c1	0.7	i	15.7	-9.9	-16.4	x
O=C(OCC(=O)N1CCN(C(=O)c2ccco2)CC1)c1cn(-c2ccccc2)nc1-c1ccccc1	29.1	i	10.4	18.2	18.3	x
Cc1ccc(C(=O)Nc2nc(-c3ccccc3)c(-c3ccccc3)o2)cc1	40.5*	i	-36.7	24.6	30.7	17.9
Cc1nc2sc3c(=O)[nH]nnc3c2c(C)c1Br	42.3*	i	-9.3	7.5	42.7	30.9
COC(=O)CSc1nc2c(c(-c3ccco3)c1C#N)CCCC2	46.6*	i	7.1	24.5	31.4	39.6*
CCCCn1c(N2CCCC2)nc2c1c(=O)[nH]c(=O)n2C	2.7	i	-9.4	14.3	5.9	x
S=c1[nH]nc(COc2ccccc2)n1/N=C/c1ccc(Br)cc1	32.7	i	-4.1	8.7	17.2	x
O=C(CCNc1ccc(F)cc1)c1cccc([N+](=O)[O-])c1	40.3*	i	-14.2	15.4	12.8	43.0*
COc1ccccc1CNC(=O)CCCNC(=O)Cn1cnc2sc(C)c(C)c2c1=O	-33.3	i	18.4	7.9	-12.2	x

Compound activity: PubChem BioAssay, several laboratories
